This is a sample that favours compounds with a hit; in the whole collection about 3.2% have one here.
Lassa entry inh = qHTS for Inhibitors of binding or entry into cells for Lassa Virus. Lassa virus pseudotype entry inhibition, cell reporter. Potency, µM (highest dose often 37.9 µM), hits mostly inhibitors. hit rate 1.2% among 300,000. AID 540256, 2011; calls by dose curve; tested in HEK293 cells; further: nearly all actives have a fitted effect of over 50% in size
Vaccinia Venus = qHTS for Stage-Specific Inhibitors of Vaccinia Orthopoxvirus: Venus Reporter Primary qHTS. Vaccinia virus Venus reporter expression, fluorescence. Potency, µM (titrated, usually from 36.5 µM), hits mostly inhibitors. hit rate 0.46% among 330,000. AID 720580, 2013; calls by dose curve; tested in A549 cells; further: nearly all actives have a fitted effect of over 30% in size
Vaccinia mCherry = qHTS for Stage-Specific Inhibitors of Vaccinia Orthopoxvirus: mCherry Reporter Primary qHTS | Vaccinia virus mCherry reporter infection, fluorescence | Potency, µM (highest dose often 36.5 µM), most hits filed as inhibitors | hit rate 0.63% among 310,000; calls by dose curve; tested in A549 cells; further: nearly all actives have a fitted effect of over 35% in size
MARV entry inh = qHTS for inhibitors of binding or entry into cells for Marburg Virus; Marburg virus pseudotyped entry inhibition, cell reporter; AID 540276, 2011; Potency, µM (doses to about 37.8 µM), hits mostly inhibitors; hit rate 1.8% among 300,000; calls by dose curve; tested in HEK293 cells
FMDV antiviral = High Throughput Screening for Foot and Mouth Disease Virus Antivirals; Potency, µM (top dose mostly 57.9 µM), most hits filed as inhibitors; AID 1159524, 2015; FMDV antiviral cell-based qHTS; hit rate 1.2% among 410,000; calls by dose curve; tested in HEK293T cells; further: read-out not given here; nearly all actives have a fitted effect of over 45% in size
Numbers stand for hits; - = inactive; ? = inconclusive; . = no result shown; + = active, no number; [ ] = another dose, or the depositor's remark.

SMILES	Lassa entry inh	Vaccinia Venus	Vaccinia mCherry	MARV entry inh	FMDV antiviral
CCCCCCCCCCCCCCCC[n+]1ccc(C)cc1	.	28µM	?	.	.
Cc1nccn1CCCNC(=O)C1CCC(=O)N(Cc2ccccc2F)C1 (stereo not given)	.	.	.	.	-
Nc1ccc2c(c1)OC1(CCCC1)O2	16µM	-	-	?	1.4µM
COc1ccccc1NC(=S)N(Cc1ccccc1)Cc1cccs1	-	-	-	1.4µM	-
O=[N+]([O-])c1ccc(-c2nc(-c3cccs3)c(-c3cccs3)[nH]2)cc1	?	?	11µM	?	25µM
CC(C)=CCNc1ncnc2c1c(C#N)cn2C1OC(CO)C(O)C1O (stereo not given)	-	-	-	-	-
COc1ccc(/C=C2\CCCC3C2=NN(C(=O)c2scnc2C)C3c2ccc(OC)c(OC)c2)cc1OC (stereo not given)	5.2µM	.	.	?	-
COc1ccc(/C=C2\CCCC3C2=NN(C(=O)c2ccco2)C3c2ccc(OC)c(OC)c2)cc1OC (stereo not given)	?	?	.	?	-
NC(=O)Cn1c(=O)n(CCCCCC(=O)NCc2ccc3c(c2)OCO3)c(=O)c2sccc21	-	-	-	-	-
CC1(C(=O)NS(=O)(=O)c2ccc(F)cc2F)CCN1C(=O)Cc1ccc(Cl)cc1Cl (stereo not given)	.	-	-	.	-
O=C(c1cccc(S(=O)(=O)N2CCc3ccccc32)c1)N1CCN(c2ccccc2)CC1	4µM	-	-	?	-
c1ccc(-c2csc3ncnc(NCC4COc5ccccc5O4)c23)cc1 (stereo not given)	?	?	?	2.24µM	28.2µM
CCN1CCN(c2cc(C)c3cc(NC(=O)/C=C/c4cccc(Cl)c4)ccc3n2)CC1	-	?	11.2µM	5.62µM	-
O=C(c1ccc([N+](=O)[O-])s1)N1CCc2ccccc21	-	-	-	-	-
C[C@@H]1CC2CCCC2[C@]2(O1)C(=O)Nc1ccccc12 (stereo not given in full)	.	.	.	-	.
CCOC(=O)c1cc(C#N)c(N2CCN(C(=O)c3cccc(C(F)(F)F)c3)CC2)nc1C(F)(F)F	1.8µM	-	-	5µM	-
CC(=O)OC[C@H]1O[C@H](c2ccc(C(C)=O)cc2)C=C[C@@H]1OC(C)=O	.	.	.	-	.
CC(NC(=O)CN1C(=O)NC(Cc2ccccc2)(Cc2ccccc2)C1=O)C12CC3CC(CC(C3)C1)C2 (stereo not given)	?	?	10µM	?	-
Cc1cccc(OCC(=O)Nc2c(C(=O)N3CCN(c4ccccc4F)CC3)oc3ccccc23)c1	?	-	-	10µM	-
Cc1cccc(C(=O)O/N=C(\N)c2ccccn2)c1	?	-	-	?	-
CCOC(=O)c1c(-c2ccccc2)oc2ccc(OC(C)=O)cc12	?	-	?	-	.
S=C(NCc1ccco1)N/N=C/c1ccc(Cl)cc1	4.6µM	-	?	-	-
Cc1cccc(CN2CCc3nc(N4CCN(c5ccccn5)CC4)ncc3C2)c1	-	?	?	.	14µM
C[C@H](N)Cc1c[nH]c2ccc(OCc3cccs3)cc12	.	.	.	21µM	-
Cc1ccc(C(=O)CCC(=O)Nc2ccc(Cl)c(S(=O)(=O)Nc3cccc(Cl)c3)c2)cc1	?	-	-	-	-
SMILES	Lassa entry inh	Vaccinia Venus	Vaccinia mCherry	MARV entry inh	FMDV antiviral
CCOc1ccccc1C(=O)N1CCCCC1CCN1CCOCC1 (stereo not given)	-	-	-	-	-
CC(C)OCc1cc(CN2CCN(c3cccc(C(F)(F)F)c3)CC2)c(O)c2ncccc12	?	-[7.34 µM]	3.98µM	?	-
COc1ccc(-c2csc(NC(=O)c3ccoc3C)n2)cc1	?	-	-	-	-
COc1ccc(-c2nc(-c3cccs3)no2)cc1	1.8µM	-	-	?	7.1µM
S=C(NCc1ccc(Cl)cc1Cl)NC1CCCCC1	8.91µM	?	?	?	-
Cn1c(N)c(C(=O)COC(=O)/C=C/c2ccc(Cl)cc2)c(=O)n(C)c1=O	-	-	-	-	?
CCCCCCCCCCCCC/C=C/[C@@H](O)[C@H](CO)N(C)C	.	-[3.33 µM]	-[3.33 µM]	.	-[6.7 µM]
Oc1ccc(Nc2nc(NCC3CCCO3)c3ccccc3n2)cc1 (stereo not given)	?	.	.	?	-
CCOC(=O)c1c(SC)n(-c2ccccc2)c(=S)n(-c2ccccc2)c1=O	-	-	-	-	-
O=C(CN1CCCCCCC1)N/N=C/c1ccc([N+](=O)[O-])o1	?	10µM	11.2µM	?	-
CCc1nn(CC(=O)NC(C)C)c(=O)c2cc3cc(F)ccc3n12	.	-	-	?	-
CCOc1ccc(NC(=O)COC(=O)c2ccccc2OCc2ccccc2Br)cc1	.	-	-	.	.
